Data from PubChem BioAssay (NCI).
About 83,000 compounds went through this panel and 20% of them were active in at least one assay; those are over-represented in the sample as a whole.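 Growth was measured after 48 h exposure to one concentration of compound in 96-well plates. Values under 10 count as active.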 Calls of active or inactive are those of the source.

What was measured:
Assay in all cases: NCI-60 one-dose screen, 48 h (100 = growth as untreated, 0 = no growth, -100 = all killed)
Conditions in all cases: 10 µM unless noted
[1] = system: T-47D breast
[2] = system: BT-549 breast
[3] = system: MDA-MB-435 melanoma
[4] = system: SW-620 colon
[5] = system: MCF7 breast
[6] = system: HCT-116 colon
[7] = system: HCC-2998 colon
[8] = system: KM12 colon

Measured: growth

N[C@H]1CN(C(=O)c2cc3cc(Br)c(F)c(F)c3[nH]2)C[C@@H]1O
inactive: [1] 91.3% | [2] 89.5% | [3] 99.2% | [4] 101% | [5] 89.3% | [6] 93.6% | [7] 93.3% | [8] 104%

COc1ccc(-c2nc(-c3nc4cc(C)c(C)cc4[nH]3)cc3c2[nH]c2ccccc23)cc1
inactive: [1] 52.1% | [2] 70.9% | [3] 49.2% | [4] 77.3% | [5] 39.1% | [6] 18.1% | [7] 16.6% | [8] 44.2%

O=C1NN(C(=O)c2ccc(Cl)cc2)C(c2ccccc2)=N/C1=C\c1cn(-c2ccccc2)nc1-c1ccccc1
inactive: [1] 90.4% | [2] 101% | [3] 71.4% | [4] 101% | [5] 91.3% | [6] 82.4% | [7] 101% | [8] 98.6%

Cc1c(C(=N)C(C#N)C#N)c(=N)oc2c1ccc1ccccc12
inactive: [1] 71.9% | [2] 73.9% | [3] 83.6% | [4] 92.2% | [5] 57.9% | [6] 79.6% | [7] 80.3% | [8] 101%

NC(N)=N/N=C/c1ccc(-c2ccc(-c3cc(Cl)cc(Cl)c3)s2)cc1
inactive: [1] 28.8% | [2] 95.7%
active: [3] 1.1% | [4] -66.3% | [5] -39.9% | [6] -75.9% | [7] -17.3% | [8] -62.4%

COc1ccc(/C=C\c2cc(OC)c(OC)c(OC)c2)cc1OC(=O)c1cccc(Cn2cc(CCOC(=O)c3cccc(Cn4nnc5c4C(=O)c4ccccc4C5=O)c3)nn2)c1
inactive: [1] 67.6% | [2] 27% | [4] 27.8% | [7] 17.6%
active: [3] -36.3% | [5] 8.36% | [6] 6.52% | [8] 9.04%

C/C(=N/NC(=S)Nc1ccccc1)c1nc2ccc(Cl)cc2[nH]1
active: [1] -68.3% | [2] -94.9% | [3] -84.5% | [4] -76.9% | [5] -85.4% | [6] -27% | [7] -89.9% | [8] -82.5%

O=C1NN(C(=O)c2ccc(Cl)cc2)C(c2ccccc2)=N/C1=C\c1ccc(F)cc1
inactive: [1] 80.7% | [2] 78.9% | [3] 91.5% | [4] 42.5% | [5] 98.2% | [6] 62.9% | [7] 95.3% | [8] 59.1%

COc1ccncc1S(=O)(=O)NC(=O)Nc1ccc(Cl)c(Cl)c1
inactive: [1] 78.1% | [2] 111% | [3] 100% | [4] 99.6% | [5] 105% | [6] 91.7% | [7] 101% | [8] 91.9%

Cc1[nH]c2ccc(F)cc2c1CCNC(=O)C1CCN(C(=O)c2ccccc2)C1 (configuration not stated)
inactive: [1] 69.5% [25 µM] | [2] 94.7% [25 µM] | [3] 99.3% [25 µM] | [4] 102% [25 µM] | [5] 90.9% [25 µM] | [6] 99.7% [25 µM] | [7] 106% [25 µM] | [8] 102% [25 µM]

COc1ccc2c(c1)OC1=C(C(=O)OC1)C2c1cc(OC)c2c(c1)OCO2 (configuration not stated)
inactive: [1] 52.1% | [2] 26% | [4] 18.7% | [5] 15% | [6] 10% | [7] 14.9%
active: [3] -22.5% | [8] 1.61%

COc1ccc(NC(=O)c2c(Nc3ccc(OC)cc3OC)n[nH]c2N)c(OC)c1
inactive: [1] 83% | [2] 93.7% | [3] 95.2% | [4] 102% | [5] 76.4% | [6] 90.1% | [7] 107% | [8] 102%

CCCCCCCCN(CCCCCCCC)CCCCCCNc1cc(OC)cc2cccnc12
inactive: [1] 104% | [2] 79.7% | [3] 95.2% | [4] 10.8% | [5] 61.7% | [7] 93.4% | [8] 58.9%
active: [6] -30.1%

COc1ccc2[nH]c(=O)c3c4ccccc4cn3c2c1
inactive: [1] 44.6% | [2] 37.9% | [4] 13.3% | [5] 17.1% | [7] 31.3% | [8] 10.4%
active: [3] -23.3% | [6] -28.9%
